Common to all, as to design: scale not given: direction of the effect not stated beside the values
Assay [1] concerns the target Protein translocase subunit SecA (Escherichia coli (strain K12)) (UniProt P10408). In words: Assay to Identify E. coli SecA ATPase Inhibitors. The following applies: 30 µM. It counts as functional.
Assay [2] addresses T1, Ubiquitin-activating enzyme e1, putative (Leishmania donovani (strain BPK282A1)) (UniProt E9BSI1).
T1 sequence (whole entry): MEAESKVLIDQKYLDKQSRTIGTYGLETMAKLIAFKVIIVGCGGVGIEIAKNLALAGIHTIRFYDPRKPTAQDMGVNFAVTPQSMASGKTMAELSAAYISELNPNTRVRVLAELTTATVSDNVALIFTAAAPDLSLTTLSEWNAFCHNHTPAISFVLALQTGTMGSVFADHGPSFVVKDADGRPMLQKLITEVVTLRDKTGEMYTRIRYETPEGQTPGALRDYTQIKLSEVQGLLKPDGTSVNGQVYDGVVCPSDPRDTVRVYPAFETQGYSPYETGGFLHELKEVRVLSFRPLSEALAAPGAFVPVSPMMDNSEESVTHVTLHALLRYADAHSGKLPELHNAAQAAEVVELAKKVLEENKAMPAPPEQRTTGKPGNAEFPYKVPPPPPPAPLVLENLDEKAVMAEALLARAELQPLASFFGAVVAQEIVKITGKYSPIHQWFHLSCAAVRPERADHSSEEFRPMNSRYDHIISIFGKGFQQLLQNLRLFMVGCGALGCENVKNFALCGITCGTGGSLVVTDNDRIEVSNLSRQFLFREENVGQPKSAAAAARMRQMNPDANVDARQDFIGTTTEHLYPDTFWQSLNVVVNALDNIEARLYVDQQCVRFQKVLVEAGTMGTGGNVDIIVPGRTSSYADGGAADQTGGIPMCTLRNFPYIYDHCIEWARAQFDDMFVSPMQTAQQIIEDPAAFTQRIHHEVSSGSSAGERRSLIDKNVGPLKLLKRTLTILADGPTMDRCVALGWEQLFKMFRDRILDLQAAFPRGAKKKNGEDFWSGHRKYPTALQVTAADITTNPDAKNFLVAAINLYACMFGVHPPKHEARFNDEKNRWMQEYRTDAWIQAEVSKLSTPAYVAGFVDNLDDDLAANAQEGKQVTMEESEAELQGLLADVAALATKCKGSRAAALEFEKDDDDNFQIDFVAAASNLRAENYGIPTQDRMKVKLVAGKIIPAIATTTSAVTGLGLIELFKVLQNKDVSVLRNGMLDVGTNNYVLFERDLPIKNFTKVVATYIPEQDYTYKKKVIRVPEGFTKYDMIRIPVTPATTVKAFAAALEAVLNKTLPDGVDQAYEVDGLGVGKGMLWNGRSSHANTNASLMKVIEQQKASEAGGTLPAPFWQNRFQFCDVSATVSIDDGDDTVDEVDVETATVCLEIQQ
The assay is described as follows: Leishmania donovani Ubiquitin Activating Enzyme (LdE1). It counts as functional. The following applies: 30 µM.

Assay [3] addresses AMP-activated protein kinase, AMPK (Homo sapiens) (UniProt P54646+O43741+P54619+Q9UGJ0+Q9Y478+Q13131+Q9UGI9). The assay is described as follows: AMP-dependent Kinase enzyme assay. An in vitro enzyme assay that detects ADP turnover that is directly proportional to AMPK activity. This uses naive AMPK that is activated during the assay with MK-8722. The following applies: 30 µM. It counts as functional.

Assay [4] has as its target Sialic acid-binding Ig-like lectin 9 (Homo sapiens) (UniProt Q9Y336). In words: Hs-Siglec9 ALPHAscreen SOP 20170721. The note with it: 10 µM.
In a further assay the test system is Trypanosoma cruzi. In words: Trypanosoma cruzi phosphomannomutase and mannose-1-phosphate guanylyltransferase assay. The note with it: 10 µM. It counts as functional.
In assay [5] the target is T2, Arginase-2, mitochondrial (Homo sapiens) (UniProt P78540).
T2 sequence (whole entry): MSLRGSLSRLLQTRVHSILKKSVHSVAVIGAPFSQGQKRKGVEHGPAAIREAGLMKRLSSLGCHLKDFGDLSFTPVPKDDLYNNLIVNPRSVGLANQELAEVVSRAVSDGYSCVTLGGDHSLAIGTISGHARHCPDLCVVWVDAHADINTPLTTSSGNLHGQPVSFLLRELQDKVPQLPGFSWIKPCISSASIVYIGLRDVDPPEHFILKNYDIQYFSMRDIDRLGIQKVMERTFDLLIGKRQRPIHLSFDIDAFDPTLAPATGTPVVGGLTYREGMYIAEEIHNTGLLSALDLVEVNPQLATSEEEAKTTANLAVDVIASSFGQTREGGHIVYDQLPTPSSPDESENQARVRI
The assay is described as follows: in vitro enzyme assay to detect the production of urea directly proportional to the activity of Arginase II. Also: in the data most compounds retested in dose-response had high values. The class given is functional. The note with it: 33.3 µM.

Assay [6] deals with T3, Proteasome subunit beta (Trypanosoma cruzi) (UniProt O96673).
T3 sequence (whole entry): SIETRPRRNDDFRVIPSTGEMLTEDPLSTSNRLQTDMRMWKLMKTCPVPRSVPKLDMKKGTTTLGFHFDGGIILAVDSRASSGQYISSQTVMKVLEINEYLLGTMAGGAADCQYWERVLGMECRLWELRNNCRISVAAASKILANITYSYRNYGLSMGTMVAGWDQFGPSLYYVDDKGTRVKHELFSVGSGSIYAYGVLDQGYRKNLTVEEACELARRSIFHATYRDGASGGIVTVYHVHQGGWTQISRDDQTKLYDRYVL
In words: Trypanosoma cruzi proteasome chymotrypsin-like activity (TcProtChymo) assay. Also: in the data most compounds retested in dose-response had high values. The class given is functional. The note with it: 9.37 µM.

The species entered for a further assay is Homo sapiens. In words: To identify inhibition of the IFN signalling (Jak-Stat) pathway via expression of an eGFP reporter gene under the control of an IFN-stimulated response element (ISRE) containing MxA promoter. The class given is functional. The following applies: 30 µM.
Assay [7] deals with T4, Tyrosyl-tRNA synthetase, putative (Trypanosoma cruzi (strain CL Brener)) (UniProt Q4DSP6).
T4 sequence (whole entry): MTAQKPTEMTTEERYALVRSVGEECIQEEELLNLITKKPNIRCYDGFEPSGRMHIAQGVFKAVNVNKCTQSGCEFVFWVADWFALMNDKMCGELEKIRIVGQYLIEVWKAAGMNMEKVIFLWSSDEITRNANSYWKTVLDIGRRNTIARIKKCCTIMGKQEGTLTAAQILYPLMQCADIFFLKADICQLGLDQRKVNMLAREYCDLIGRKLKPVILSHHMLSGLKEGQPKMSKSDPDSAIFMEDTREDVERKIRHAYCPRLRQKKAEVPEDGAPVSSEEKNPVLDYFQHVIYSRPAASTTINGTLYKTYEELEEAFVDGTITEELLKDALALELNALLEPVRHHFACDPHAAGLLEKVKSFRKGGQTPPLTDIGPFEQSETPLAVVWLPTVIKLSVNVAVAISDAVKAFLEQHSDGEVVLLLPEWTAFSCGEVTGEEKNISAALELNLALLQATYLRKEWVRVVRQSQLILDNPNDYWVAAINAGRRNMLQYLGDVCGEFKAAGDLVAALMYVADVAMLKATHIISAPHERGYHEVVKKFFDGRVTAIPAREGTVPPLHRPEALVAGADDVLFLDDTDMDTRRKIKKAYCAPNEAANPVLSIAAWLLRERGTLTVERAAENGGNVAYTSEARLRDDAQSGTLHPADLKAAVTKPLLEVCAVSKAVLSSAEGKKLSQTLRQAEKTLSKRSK
In words: Trypanosoma cruzi tyrosyl tRNA synthetase (TcYRS) _High Tyrosine SOP. Also: in the data most compounds retested in dose-response had high values. The note with it: 30 µM. The class given is functional.

Assay [8] has as its target T4, Tyrosyl-tRNA synthetase, putative (Trypanosoma cruzi (strain CL Brener)). The assay is described as follows: Trypanosoma cruzi tyrosyl tRNA synthetase (TcYRS) SOP. The class given is functional. The note with it: 30 µM.
Assay [9] deals with Chromo domain-containing protein 1 (Saccharomyces cerevisiae (strain ATCC 204508 / S288c) (Baker's yeast)) (UniProt P32657). The assay is described as follows: ScCHD-1 Enzyme Inhibition Assay. Also: in the data most compounds retested in dose-response had high values. The class given is functional. The note with it: 30 µM.
Chromo domain-containing protein 1 (Saccharomyces cerevisiae (strain ATCC 204508 / S288c) (Baker's yeast)), sequence (P32657 whole entry, the tested form may be a part): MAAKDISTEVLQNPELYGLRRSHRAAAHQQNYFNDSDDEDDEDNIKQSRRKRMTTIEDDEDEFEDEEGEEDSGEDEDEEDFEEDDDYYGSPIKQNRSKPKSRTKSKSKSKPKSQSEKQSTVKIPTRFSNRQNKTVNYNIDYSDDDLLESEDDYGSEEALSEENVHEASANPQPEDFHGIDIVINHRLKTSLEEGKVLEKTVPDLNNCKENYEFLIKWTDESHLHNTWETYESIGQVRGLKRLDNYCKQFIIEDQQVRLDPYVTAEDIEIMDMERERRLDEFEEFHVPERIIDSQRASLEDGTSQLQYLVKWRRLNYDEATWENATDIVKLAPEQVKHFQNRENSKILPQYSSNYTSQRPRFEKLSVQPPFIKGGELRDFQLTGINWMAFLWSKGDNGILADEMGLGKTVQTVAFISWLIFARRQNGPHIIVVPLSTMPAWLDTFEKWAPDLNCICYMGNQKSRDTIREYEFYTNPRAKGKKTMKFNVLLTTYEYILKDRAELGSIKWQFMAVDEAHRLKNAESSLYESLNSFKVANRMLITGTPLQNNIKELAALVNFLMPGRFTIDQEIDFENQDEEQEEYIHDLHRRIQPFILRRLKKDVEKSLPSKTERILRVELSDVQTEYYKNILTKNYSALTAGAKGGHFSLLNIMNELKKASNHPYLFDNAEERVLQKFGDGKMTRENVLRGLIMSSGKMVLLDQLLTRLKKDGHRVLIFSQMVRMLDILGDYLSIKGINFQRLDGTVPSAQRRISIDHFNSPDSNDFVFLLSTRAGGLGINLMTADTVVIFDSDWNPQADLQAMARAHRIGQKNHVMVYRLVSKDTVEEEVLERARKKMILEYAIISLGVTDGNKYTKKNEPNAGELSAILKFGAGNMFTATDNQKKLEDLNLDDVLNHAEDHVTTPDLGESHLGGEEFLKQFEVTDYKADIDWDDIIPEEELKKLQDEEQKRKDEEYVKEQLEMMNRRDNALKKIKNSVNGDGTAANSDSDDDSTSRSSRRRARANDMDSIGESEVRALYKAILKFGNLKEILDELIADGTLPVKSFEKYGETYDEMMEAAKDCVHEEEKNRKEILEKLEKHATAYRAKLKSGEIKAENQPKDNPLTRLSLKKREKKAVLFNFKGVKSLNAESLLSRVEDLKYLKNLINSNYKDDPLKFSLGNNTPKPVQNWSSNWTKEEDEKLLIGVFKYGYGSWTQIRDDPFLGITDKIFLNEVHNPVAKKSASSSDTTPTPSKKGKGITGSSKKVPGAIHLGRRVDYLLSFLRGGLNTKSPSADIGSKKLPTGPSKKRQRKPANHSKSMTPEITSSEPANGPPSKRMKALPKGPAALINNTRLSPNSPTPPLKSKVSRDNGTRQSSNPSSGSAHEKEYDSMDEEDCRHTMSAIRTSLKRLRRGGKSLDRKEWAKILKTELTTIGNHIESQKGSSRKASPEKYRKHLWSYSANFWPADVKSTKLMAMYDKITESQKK

Each structure is given as a SMILES string. For some of these results: Entries with a potency or affinity are not part of this list.

Protein translocase subunit SecA (Escherichia coli (strain K12)), sequence (P10408 whole entry): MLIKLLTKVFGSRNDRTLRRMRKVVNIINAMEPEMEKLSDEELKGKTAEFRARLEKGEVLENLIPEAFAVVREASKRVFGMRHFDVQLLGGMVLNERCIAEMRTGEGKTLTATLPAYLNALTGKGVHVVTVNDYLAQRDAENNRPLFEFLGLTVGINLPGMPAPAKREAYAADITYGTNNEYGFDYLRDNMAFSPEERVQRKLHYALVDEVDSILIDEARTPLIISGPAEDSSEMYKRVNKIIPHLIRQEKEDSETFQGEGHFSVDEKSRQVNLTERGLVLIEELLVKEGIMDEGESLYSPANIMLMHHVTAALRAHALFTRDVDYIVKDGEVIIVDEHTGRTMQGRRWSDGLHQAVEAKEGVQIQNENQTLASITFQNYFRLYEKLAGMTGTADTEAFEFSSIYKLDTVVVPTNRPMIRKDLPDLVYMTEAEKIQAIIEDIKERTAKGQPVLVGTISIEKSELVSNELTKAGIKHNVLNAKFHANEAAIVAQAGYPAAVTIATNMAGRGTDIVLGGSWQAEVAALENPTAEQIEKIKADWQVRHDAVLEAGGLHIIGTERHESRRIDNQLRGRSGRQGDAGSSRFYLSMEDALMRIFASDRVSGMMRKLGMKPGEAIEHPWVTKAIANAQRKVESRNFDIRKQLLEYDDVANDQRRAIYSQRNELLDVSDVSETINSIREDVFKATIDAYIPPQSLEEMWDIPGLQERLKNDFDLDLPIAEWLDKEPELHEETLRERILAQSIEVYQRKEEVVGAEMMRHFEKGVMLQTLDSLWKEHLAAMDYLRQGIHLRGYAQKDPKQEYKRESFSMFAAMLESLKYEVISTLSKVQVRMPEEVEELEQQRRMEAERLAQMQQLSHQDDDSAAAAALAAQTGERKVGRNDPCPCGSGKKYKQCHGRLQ
Sialic acid-binding Ig-like lectin 9 (Homo sapiens), sequence (Q9Y336 whole entry): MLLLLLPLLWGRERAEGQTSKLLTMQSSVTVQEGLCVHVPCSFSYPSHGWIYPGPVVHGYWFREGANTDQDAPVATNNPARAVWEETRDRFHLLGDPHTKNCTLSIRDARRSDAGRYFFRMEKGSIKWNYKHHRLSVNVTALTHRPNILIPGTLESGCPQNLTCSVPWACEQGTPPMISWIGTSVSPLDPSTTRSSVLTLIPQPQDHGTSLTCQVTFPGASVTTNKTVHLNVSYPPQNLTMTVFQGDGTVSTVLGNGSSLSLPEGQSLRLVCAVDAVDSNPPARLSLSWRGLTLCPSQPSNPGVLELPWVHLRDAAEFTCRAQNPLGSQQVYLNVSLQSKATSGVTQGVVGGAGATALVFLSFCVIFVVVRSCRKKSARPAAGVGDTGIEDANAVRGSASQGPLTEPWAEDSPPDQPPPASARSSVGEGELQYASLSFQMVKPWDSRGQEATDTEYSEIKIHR

For the molecule `O=C(Nc1ccc(F)cc1F)Nc1c[nH]c(=O)[nH]c1=O`, the Percent Effect in [1] was 0.161%; in [2], 10.4%; in assay [3], 5.76%; in assay [4], -2.96%; in the assay on Trypanosoma cruzi, -5.03%; in assay [5], 0.645%. In addition, the Percent Effect is 6.09% in [6]; 8.21% in the assay listed under Homo sapiens; -1.06% in [7]; 3.85% in [8]; -9.44% in assay [9].
As for `O=C(NCCCOCC1CCCO1)c1cccnc1N1CCCC1` (stereo not drawn), the Percent Effect was -2.67% in assay [1]; 5.41% in assay [2]; 4.06% in [3]; -10.2% in assay [4]; -2.93% with Trypanosoma cruzi; 0.833% in assay [5]. The Percent Effect was 14.3% in [6]; -4.98% in the assay filed under Homo sapiens; 9.9% in [7]; -3.66% in assay [8]; 6.21% in assay [9].
For the molecule `CC(C)c1cnc(CNc2c(F)cccc2-n2cccn2)o1`, the Percent Effect is 1.05% in assay [1]; -1.39% in assay [2]; -3.66% in assay [3]; 6.14% in assay [4]; 1.26% in the assay with Trypanosoma cruzi; 12.4% in [5]. Also, the Percent Effect in assay [6] is 11.2%; in the assay listed under Homo sapiens, -14.6%; in [7], -1.05%; in [8] it was 0%; in assay [9], 0.741%.
For the molecule `CN(Cc1ccccc1F)C(=O)CS(=O)(=O)Cc1ccc(Cl)c(Cl)c1`, the Percent Effect in assay [1] is 0.269%; in [2], 10.4%; in assay [3], 6.8%; in [4] it was 0.809%; in the assay on Trypanosoma cruzi, 2.06%; in assay [5], -8.21%. In addition, the Percent Effect was 4.29% in [6]; 9.03% in the assay filed under Homo sapiens; -6.67% in assay [7]; -296% in assay [8]; -20.3% in [9].
For the molecule `Cc1cc(CC(=O)N(CC2CN(C)CCO2)c2nccs2)no1` (stereo not drawn), the Percent Effect is 1.69% in assay [1]; 0% in [2]; -0.764% in assay [3]; 6.8% in assay [4]; 6.41% with Trypanosoma cruzi; 2.03% in assay [5]. Besides, the Percent Effect in assay [6] is 1.08%; in the assay filed under Homo sapiens, -15.8%; in [7], 0%; in assay [8], 6.1%; in [9], -3.54%.
Consider `CCCS(=O)(=O)N1CCC(NC(=O)c2cc(C)c(CC)s2)CC1`, for which the Percent Effect is -1.6% in assay [1]; 2.67% in assay [2]; -3.07% in [3]; 10.4% in assay [4]; 5.94% in the assay with Trypanosoma cruzi; -2.08% in assay [5]. Further, the Percent Effect in assay [6] stood at 7.15%; in the assay filed under Homo sapiens, 13.4%; in assay [7], 6.01%; in [8] it was 18.5%; in assay [9] it was 1.12%.
With `Cn1cc(C2CCCN2C(=O)CCCOCc2ccccc2)cn1` (stereo not drawn), the Percent Effect in [1] is -4.26%; in [2], 10.1%; in assay [3], -1.48%; in assay [4], -1.07%; in the assay on Trypanosoma cruzi, 4.25%; in [5], -1.9%. Also, the Percent Effect in assay [6] is 7.62%; in the assay listed under Homo sapiens, 2.8%; in assay [7] it was 0.493%; in [8], 3.8%; in assay [9], -7.66%.
As to `COc1ccc(CNC(=O)CNc2cc3c(cc2Cl)OCCCO3)cc1`, the Percent Effect is -3.73% in assay [1]; -2.7% in assay [2]; 2.47% in assay [3]; -4.48% in assay [4]; -2.25% with Trypanosoma cruzi; 0.744% in assay [5]. Moreover, the Percent Effect was 3.35% in assay [6]; 11.5% in the assay listed under Homo sapiens; 1.07% in [7]; 1.24% in [8]; -1.22% in assay [9].

The values above are taken from ChEMBL document CHEMBL3988442, “University of Dundee, Small-Polar-MMV Screening Library” (2021).
